High-throughput results as filed in PubChem BioAssay.
VLA-4 inh – inhibition in a human VLA-4 binding assay; P13612; VLA-4 expressing cells, ligand binding flow cytometry; inhibition, % (about 7 µM as worked out from the volumes in the protocol); hit rate 0.2% among 330,000; AID 2557; in the data active = inhibition above about 50%
GASC-1 inh – human JMJD2C demethylase inhibition | hit rate 0.069% among 330,000 | GST-JMJD2C(1-420) H3K9me3 demethylation, DELFIA europium | inhibition, % at 2.35 µM | Q9H3R0 | AID 2099;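 active = more than half of a compound's replicate wells show inhibition beyond 50%, single wells judged on their own value; inconclusive = some, but no more than half, of replicates pass 50% inhibition; inactive = no replicate passes 50% inhibition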;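 note: signal counts dimethyl H3K9 product captured on neutravidin plate; 0% = median of DMSO wells and 100% = 0.3 times that DMSO median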
PolyA inhibitor – inhibitors of polyadenylation in S. cerevisiae; S. cerevisiae SKY197-pL101 polyadenylation reporter, beta-gal luminescence; efflux-impaired pdr1/pdr3 knockout yeast; score 100 = 6 SD above DMSO; activity score, % at 12 µM; hit rate 0.02% among 300,000; AID 1875;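 active = lowest replicate activity score at least 50, where 100 means six control SD above control mean; inconclusive = lowest score under 50 but half or more replicates reach 50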;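 note: yeast exposed to compound for 9 h at 30 °C; higher score means more reporter readthrough which indicates perturbed polyadenylation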
ABCB6 inh MLPCN – inhibitors of human ABC transporter ABCB6; Q9NP58; AID 602162; K562-ABCB6 porphyrin accumulation, flow cytometry, 1 h; active compounds read low; hit rate 0.19% among 360,000; fluorescence ratio to DMSO, % at 10 µM;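 active = fluorescence ratio to DMSO below 75%, the collection mean minus 3 SD; inconclusive = too few cells collected in the well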;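 note: signal is porphyrin accumulated inside mitochondria; 100% equals median channel fluorescence of DMSO control wells; lower ratio means ABCB6 inhibition with less porphyrin fluorescence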
Target sequence (Q9NP58 whole entry, looked up): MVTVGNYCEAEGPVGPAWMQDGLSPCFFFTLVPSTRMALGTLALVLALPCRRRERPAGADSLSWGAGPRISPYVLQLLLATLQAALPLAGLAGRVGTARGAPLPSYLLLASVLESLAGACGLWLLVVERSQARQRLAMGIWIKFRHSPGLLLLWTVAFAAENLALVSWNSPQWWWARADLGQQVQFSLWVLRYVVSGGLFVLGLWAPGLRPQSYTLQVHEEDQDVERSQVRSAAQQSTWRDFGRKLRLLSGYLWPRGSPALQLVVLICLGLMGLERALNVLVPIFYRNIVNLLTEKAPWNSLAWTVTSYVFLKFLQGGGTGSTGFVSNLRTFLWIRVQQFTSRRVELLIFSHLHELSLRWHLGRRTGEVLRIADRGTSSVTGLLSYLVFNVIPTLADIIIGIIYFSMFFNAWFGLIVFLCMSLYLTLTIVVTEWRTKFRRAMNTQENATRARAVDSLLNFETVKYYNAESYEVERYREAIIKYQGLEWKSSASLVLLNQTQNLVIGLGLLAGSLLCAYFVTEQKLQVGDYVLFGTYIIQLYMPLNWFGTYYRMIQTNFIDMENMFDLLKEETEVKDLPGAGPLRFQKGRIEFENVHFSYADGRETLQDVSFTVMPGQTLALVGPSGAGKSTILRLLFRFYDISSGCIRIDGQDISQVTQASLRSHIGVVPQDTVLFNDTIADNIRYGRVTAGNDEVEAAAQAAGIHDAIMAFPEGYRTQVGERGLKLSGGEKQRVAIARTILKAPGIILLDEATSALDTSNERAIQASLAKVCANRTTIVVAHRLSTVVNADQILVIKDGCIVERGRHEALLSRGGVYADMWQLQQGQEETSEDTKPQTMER
VLA-4 mod pick – human VLA-4 allosteric modulation in cherry picked compounds; shares compounds with VLA-4 inh; U937 cells, HUTS-21 LIBS mAb binding, flow cytometry; LDV ligand present at threefold Kd; inhibition, % at 6.7 µM; hit rate 2% among 1,300; AID 2813; in the data active = inhibition above about 40%;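 note: 0% = ligand without compound and 100% = no ligand background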
Numbers without * were called inactive; i = inactive; ? = inconclusive; / = not tested or not shown; ! = not active in a repeat. Most compounds without a hit are left out; they make up all but 0.44% or so of the library.

SMILES	VLA-4 inh	GASC-1 inh	PolyA inhibitor	ABCB6 inh MLPCN	VLA-4 mod pick
Cc1ccc(C(=O)c2cc([N+](=O)[O-])ccc2N2CC(C)OC(C)C2)cc1 (stereo not drawn)	-2	9	8	102	-1
CCn1c(CNc2ccc(C(=O)O)cc2)nc2ccccc21	46	13	-4	102	/
Cc1ccc2c(c1)C1CN(C)CCC1N2C(=O)COc1ccc(N(C)C(=O)c2ccccc2)cc1 (stereo not drawn)	10	10	9	103	/
O=C(c1ccccc1)c1cc([N+](=O)[O-])ccc1N1CCOCC1	26	-13	-17	100	32
Cc1ccc(NC(=O)CCCn2c(=O)oc3ccccc32)c(O)c1	2	0	8	104	/
CC(=O)/C=C(/C)NC(Cc1c[nH]c2ccccc12)C(=O)O (stereo not drawn)	-8	2	11	91	/
CC(C)(C)[C@@H]1C=C(C(=O)O)[C@H](c2ccc(Cl)cc2)N1S(=O)(=O)c1ccccc1	26	/	/	105	0
O=C(c1cc(-c2cccs2)nc2ccccc12)N1CCN(S(=O)(=O)c2ccccc2)CC1	13	-3	-8	97	-13
C[C@]12CCC(=O)C=C1CC[C@@H]1[C@@H]2[C@@H](O)C[C@@]2(C)[C@H]1CC[C@]2(O)C(=O)COC(=O)CCC(=O)O	53*!	5	26	98	4
Cn1c(=N)n(CC(O)c2ccco2)c2ccccc21 (stereo not drawn)	0	12	-20	88	/
O=C(CSc1nnc(Cc2cc(=O)[nH]c(=O)[nH]2)n1-c1ccccc1)N1CCCCC1	4	-5	-10	99	4
Cc1ccc(N(CC(=O)Nc2ccc(Br)c(C)c2)S(=O)(=O)c2c(C)[nH]c(=O)[nH]c2=O)cc1	-5	21	-1	108	-4
Cc1ccccc1C(=O)NC(=S)NCCN1CCOCC1	46	7	-5	96	/
CCN1CCN(Cc2nnc(-c3ccccc3)o2)CC1	10	-10	-13	96	/
CN(C)c1cccc(C(=O)OCC(=O)N(C)c2ccccc2)c1	-8	-7	7	101	0
COc1ccc(C(C#N)c2ccc(=O)[nH]n2)cc1 (stereo not drawn)	55*	-6	?	102	-9
COc1ccccc1/C=N/NC(=O)CCn1cnc2ccccc21	58*	-6	4	100	-1
CN(C(=O)COC(=O)c1ccc2c(c1)OCO2)C1CCS(=O)(=O)C1 (stereo not drawn)	93*	-4	10	96	0
Cc1cc2c(cc1C)C(c1ccccc1OC(C)C)CC(=O)N2 (stereo not drawn)	3	-1	-5	103	-5
CN(Cc1ccccc1)C(=O)CN(C)S(=O)(=O)c1ccc(F)cc1	10	6	2	99	0
CCOC(=O)N1CCN(C(=O)C2CCCN(S(=O)(=O)c3ccccc3)C2)CC1 (stereo not drawn)	2	-11	18	103	/
COc1ccc(S(=O)(=O)NCc2ccccc2Cl)cc1OC	93*	7	1	98	0
COc1ccc(S(=O)(=O)N(C)CC(=O)NCc2ccccc2)cc1OC	15	8	-13	94	-1
O=C(Nc1ccc(F)cc1)C1CCN(C(=O)c2ccc(F)cc2)CC1	3	-11	/	94	0
Cc1[nH]c2ccc(C(=O)N3CCN(c4ccccc4Cl)CC3)cc2c1C	4	0	-8	96	/
SMILES	VLA-4 inh	GASC-1 inh	PolyA inhibitor	ABCB6 inh MLPCN	VLA-4 mod pick
Cc1ccc(SCc2nc(N)nc(Nc3ccccc3C)n2)cc1C	54*	9	-14	96	-6
CCOC(=O)c1c(NC(=O)C2c3ccccc3Oc3ccccc32)sc(C(=O)N(CC)CC)c1C	-2	-6	10	103	3
O=C(c1ccc(Br)cc1)c1cc([N+](=O)[O-])ccc1N1CCOCC1	5	-1	0	97	17
CCCCC[C@@H]1C=C(C(=O)O)[C@H](c2ccc(Br)cc2)N1S(=O)(=O)c1ccc(C)cc1	6	/	/	103	0
COc1cccc(/C=N\NC(=O)c2ccc(Cn3cc(Br)c([N+](=O)[O-])n3)o2)c1O	7	4	19	95	/
Cc1ccc(/C=N/NC(=O)CSc2nnc(-c3ccc(Cl)cc3)n2-c2ccc(Cl)cc2)o1	17	-9	13	94	/
O=C(Cn1cc(C(=O)C2CC2)c2ccccc21)NC1CCCC1	58*	1	2	92	-4
COc1cc(C(=O)N2CCC(C(=O)Nc3cccc(C(C)=O)c3)CC2)cc(OC)c1OC	94*	3	1	102	6
COc1ccc(OC)c(NS(=O)(=O)c2ccc(SC)cc2)c1	-5	2	-7	106	/
Cc1ccc(/C=C/C(=O)OCC(=O)Nc2cccnc2Cl)o1	-7	3	/	97	/
COc1ccccc1-c1nc2cc(Cl)ccc2c(=O)n1O	-6	-3	36	96	/
CC(C(=O)Nc1ccccc1-c1ccccc1)N1CCN(S(=O)(=O)c2ccccc2)CC1 (stereo not drawn)	6	-5	-33	95	/
c1ccc(-c2nnc(CN3CCCCC3)o2)cc1	45	-18	1	98	-12
COc1cccc(-n2c(Cc3cc(=O)[nH]c(=O)[nH]3)nnc2SCC(=O)N2CCCC2)c1	-8	6	16	98	15
CN1CCN(C(=O)c2ccc(-c3nn(C)c(=O)c4ccccc34)cc2)CC1	-4	-7	0	97	/
CCC(=O)N1CCc2cc(S(=O)(=O)N(CC)c3cccc(C)c3)ccc21	15	3	4	92	/
COc1ccc(N2CCN(C(=O)c3ccc4ccccc4n3)CC2)cc1	41	-13	7	97	7
Cc1ccc(S(=O)(=O)N2[C@@H](c3ccc(Cl)cc3)C(C(=O)O)=C[C@H]2CC2CCCC2)cc1	28	/	/	95	-1
Cn1cc(C(=O)N/N=C/C=C/c2ccccc2)ccc1=O	45	3	-4	98	7
CCC(C)C(NC(=O)c1ccc(Cl)cc1)C(=O)O (stereo not drawn)	93*	-5	8	108	3
O=C(NCCNC(=O)c1ccc(Cl)cc1Cl)c1ccccn1	4	-27	-7	102	/
COc1ccc(C(=O)N2CCC(C(=O)Nc3ccccc3OC)CC2)cc1	57*	27	-4	87	-2
CC(=O)c1ccc2c(c1)OCCOCCOc1ccccc1OCCOCCO2	4	-17	12	97	/
CCOc1ccc(CNC(=O)CCCC(=O)n2ncc3cc(C)ccc32)cc1	59*	0	24	94	5
CCOCC(O)CNc1ccccc1 (stereo not drawn)	41	1	14	101	14
CC(C(=O)NCC1CCCCC1)N1CCN(S(=O)(=O)/C=C/c2ccccc2)CC1 (stereo not drawn)	40	6	-18	97	1
COc1ccc(-c2sc3cc(OC)ccc3c2-c2ccc(OCCN3CCOCC3)cc2)cc1	/	/	/	99	0
